The whole screen tested about 220,000 compounds, of which about 1,600 (0.73%) were called active.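 The calls were made as follows: active = inhibition above about 70% (limit read from the data); inactive = the rest.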 The full list was thinned out, with actives kept by preference.

This test deals with 14-3-3 protein zeta/delta (Bos taurus) (UniProt P63103). Put plainly: disruptors of 14-3-3 zeta phospho-Bad complex – biochemical, TR-FRET, bovine 14-3-3 zeta, primary screen (AID 781).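 Also: 0% = full 14-3-3 plus peptide FRET controls and 100% = background without 14-3-3.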 Particulars: TR-FRET 14-3-3zeta/Dy647-pBad peptide displacement, 1 h; at 21.7 µM; hits give high values. (In general: Time-resolved FRET reads energy transfer from a long-lived donor to a nearby acceptor.)
14-3-3 protein zeta/delta (Bos taurus), sequence (P63103 whole entry, looked up): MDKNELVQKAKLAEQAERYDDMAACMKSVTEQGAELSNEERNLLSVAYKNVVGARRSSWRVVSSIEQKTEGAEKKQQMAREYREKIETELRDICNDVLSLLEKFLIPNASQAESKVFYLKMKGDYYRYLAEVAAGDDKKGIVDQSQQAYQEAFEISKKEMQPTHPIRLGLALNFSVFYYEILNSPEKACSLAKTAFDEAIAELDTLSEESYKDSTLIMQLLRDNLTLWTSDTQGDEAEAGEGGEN
Take `O=C1CC(=O)Nc2cc(S(=O)(=O)N3CCN(c4cccc(C(F)(F)F)c4)CC3)ccc2N1`: the inhibition was 9.3% (inactive). For `O=C(CSc1ccsc1[N+](=O)[O-])N1CCCCC1`, the inhibition is -7.81% (inactive). Regarding `C[C@@H]1C[C@@H]2O[C@H]2/C=C\C=C\C(=O)Cc2c(Cl)c(O)cc(O)c2C(=O)O1`, the inhibition was -2.99% (inactive).

Turning to `COc1ccc(C)cc1S(=O)(=O)Nc1cccc(Cl)c1Cl`, the inhibition is -10% (inactive). Next, `C=CCn1c(N)c(C(=O)OCC(C)C)c2nc3ccccc3nc21`: 79.3% [fluorescence artefact?] (active).

For `Cc1ccc(NC(=O)c2nc[nH]c2C(=O)N[C@@H](CCCCNC(=O)OC(C)(C)C)C(=O)OC(C)(C)C)cc1`, the inhibition is -8.93% (inactive).

As to `COc1ccc(N2CCN(C(=O)c3ccc4c(Cl)c5c(nc4c3)CCCC5)CC2)cc1`, the inhibition was -10.1% (inactive).

For `O=S1(=O)C=C(SCCN2CCCC2)c2ccccc21`, the inhibition was 71.3% (active). Consider `Cc1ccc(-c2csc(-c3cc(C)on3)n2)cc1`, for which the inhibition is 0.81% (inactive). Next, `CCN(c1ccccc1)S(=O)(=O)c1ccc2[nH]c(=O)[nH]c2c1`: -1.8% (inactive). Next, `Cc1cc(=O)[nH]c(=S)[nH]1`: 0.3% (inactive); `Oc1c(Cl)cc(Cl)c(Cl)c1Cc1c(O)c(Cl)cc(Cl)c1Cl`: 82.8% (active); `Cc1ccsc1/C=N/NC(=O)Cc1cc(=O)[nH][nH]1`: -22.4% (inactive). For the compound `CCOC(=O)N1CCN(CC(=O)c2c(C)[nH]c3ccccc23)CC1`, the inhibition is -1.72% (inactive).

Turning to `CN1c2ccccc2-c2nc3ccccc3n2C1c1ccco1` (configuration not stated), the inhibition was -9.91% (inactive). Next, `CCCCOc1ccc(CON(C(C)=O)C(C)=O)cc1Cl`: 3% (inactive). On to `COc1cc(OC)c(/C=N/NC(=O)c2ccc([N+](=O)[O-])cc2)cc1Br`, for which the inhibition was 5.09% (inactive).

Take `O=C(N/N=C/c1ccc(OCc2ccccc2)cc1)c1ccc(O)cc1`: the inhibition is -9.63% (inactive). With `Cc1csc(NC(=O)CN2CCCCCC2)n1`, the inhibition was 79.5% (active). Next, `COc1ccc(CNC(=O)C2CCN(S(C)(=O)=O)CC2)cc1`: -4.78% (inactive); `CC1(C)OC(=O)C(=CNC(CO)C(=O)O)C(=O)O1` (configuration not stated): 12.2% (inactive); `COC(=O)c1sc(SC)c(S(=O)(=O)C(C)C)c1N/N=C(\C#N)S(=O)(=O)c1ccccn1`: -11.7% (inactive). In the case of `O=C(c1ccc2c(c1)N(Cc1ccc(F)cc1)C(=O)c1ccccc1S2(=O)=O)N1CCN(c2ccccn2)CC1`, the inhibition is -4.43% (inactive). As to `c1ccc(C2CNCc3c2ccc2ccccc32)cc1` (configuration not stated), the inhibition was -8.65% (inactive). Turning to `O=C(Nc1ccc(Cl)cn1)c1cnn2cccnc12`, the inhibition was 81.6% (active). Next, `CCCCOc1ccc(N(CC(=O)NC(C)C)C(=O)CCC(=O)Nc2ccccn2)cc1`: -8.63% (inactive); `O=[N+]([O-])c1cccc(/C([O-])=C(/C(=S)Nc2ccccc2F)[n+]2ccccc2)c1`: -7.84% (inactive).

As a reminder, the inhibition is the relative decrease from the control value, in per cent.

Values taken from PubChem BioAssay AID781 (Emory University Molecular Libraries Screening Center, 2007).
